# Source: PubChem BioAssay AID1159580 (chemical genetic matrix, 2015)
# Out of some 5,500 compounds screened, about 2,000 (36%) were called active. Inconclusive results (about 18%) are left out. This is one part of the list. Values without a mark were called inactive. Cut-off read from the data, not from the text of the source: active = normalized growth mostly below about 0.91 (no sharp cut-off); inconclusive = no clear call, values can overlap the other calls; inactive = mostly above about 0.92.
# Assay: chemical genetic growth profiling, strain panel (AID 1159580);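 note: tested at 20 µM; growth read once vehicle control cultures reached saturation at 30 °C; 1 = growth at the plate median or of vehicle wells; lower values mean less growth of the strain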
# Settings: growth OD
structure (smiles),measurement,setting,value
CC1=CC(=O)C(C(C)C)=CC1=O,normalized growth,"S. cerevisiae deletion strains, locus YJR066W, strain TOR1, active compounds read low",0.903
same,normalized growth,"S. cerevisiae deletion strains, locus YKL009W, strain mrt4, active compounds read low",0.936
same,normalized growth,"S. cerevisiae deletion strains, locus YKL068W, active compounds read low",0.961
same,normalized growth,"S. cerevisiae deletion strains, locus YKL085W, strain MDH1 (second series), active compounds read low",0.965
same,normalized growth,"S. cerevisiae deletion strains, locus YKL085W, strain MDH1, active compounds read low",0.965
same,normalized growth,"S. cerevisiae deletion strains, locus YKL160W, strain elf1, active compounds read low",0.951
same,normalized growth,"S. cerevisiae deletion strains, locus YKL190W, strain CNB1, active compounds read low",0.946
same,normalized growth,"S. cerevisiae deletion strains, locus YKR001C, strain vps1, active compounds read low",0.727 (active)
same,normalized growth,"S. cerevisiae deletion strains, locus YKR026C, strain gcn3, active compounds read low",0.903 (active)
same,normalized growth,"S. cerevisiae deletion strains, locus YKR091W, strain srl3, active compounds read low",0.999
same,normalized growth,"S. cerevisiae deletion strains, locus YLL001W, strain dnm1, active compounds read low",1.01
same,normalized growth,"S. cerevisiae deletion strains, locus YLL026W, active compounds read low",0.838 (active)
same,normalized growth,"S. cerevisiae deletion strains, locus YLL041C, strain sdh2, active compounds read low",0.95
same,normalized growth,"S. cerevisiae deletion strains, locus YLR027C, strain aat2, active compounds read low",0.638 (active)
same,normalized growth,"S. cerevisiae deletion strains, locus YLR039C, strain RIC1, active compounds read low",0.691
same,normalized growth,"S. cerevisiae deletion strains, locus YLR058C, strain SHM2, active compounds read low",0.946
same,normalized growth,"S. cerevisiae deletion strains, locus YLR102C, strain apc9, active compounds read low",0.95
same,normalized growth,"S. cerevisiae deletion strains, locus YLR113W, strain HOG1, active compounds read low",0.986
same,normalized growth,"S. cerevisiae deletion strains, locus YLR221C, strain rsa3, active compounds read low",0.355 (active)
same,normalized growth,"S. cerevisiae deletion strains, locus YLR258W, strain gsy2, active compounds read low",0.902 (active)
same,normalized growth,"S. cerevisiae deletion strains, locus YLR262C, strain YPT6 (second series), active compounds read low",0.724 (active)
same,normalized growth,"S. cerevisiae deletion strains, locus YLR262C, strain YPT6, active compounds read low",0.643
same,normalized growth,"S. cerevisiae deletion strains, locus YLR268W, strain sec22, active compounds read low",0.764 (active)
same,normalized growth,"S. cerevisiae deletion strains, locus YLR320W, strain mms22, active compounds read low",0.721 (active)
same,normalized growth,"S. cerevisiae deletion strains, locus YLR330W, strain CHS5, active compounds read low",0.648 (active)
same,normalized growth,"S. cerevisiae deletion strains, locus YLR342W, strain FKS1 (second series), active compounds read low",0.749 (active)
same,normalized growth,"S. cerevisiae deletion strains, locus YLR342W, strain FKS1, active compounds read low",1.01
same,normalized growth,"S. cerevisiae deletion strains, locus YLR357W, strain rsc2, active compounds read low",0.632 (active)
same,normalized growth,"S. cerevisiae deletion strains, locus YLR370C, strain arc18, active compounds read low",1.01
same,normalized growth,"S. cerevisiae deletion strains, locus YLR371W, strain rom2, active compounds read low",0.715 (active)
same,normalized growth,"S. cerevisiae deletion strains, locus YLR384C, strain iki3, active compounds read low",0.987
same,normalized growth,"S. cerevisiae deletion strains, locus YLR418C, strain cdc73, active compounds read low",0.54 (active)
same,normalized growth,"S. cerevisiae deletion strains, locus YML016C, strain PPZ1, active compounds read low",0.978
same,normalized growth,"S. cerevisiae deletion strains, locus YML032C, strain rad52, active compounds read low",0.89 (active)
same,normalized growth,"S. cerevisiae deletion strains, locus YML120C, strain ndi1, active compounds read low",0.13 (active)
same,normalized growth,"S. cerevisiae deletion strains, locus YML124C, strain tub3, active compounds read low",0.943
same,normalized growth,"S. cerevisiae deletion strains, locus YMR058W, strain fet3, active compounds read low",0.759 (active)
same,normalized growth,"S. cerevisiae deletion strains, locus YMR078C, strain ctf18, active compounds read low",0.912
same,normalized growth,"S. cerevisiae deletion strains, locus YMR125W, strain sto1, active compounds read low",0.397 (active)
same,normalized growth,"S. cerevisiae deletion strains, locus YMR129W, active compounds read low",0.839 (active)
same,normalized growth,"S. cerevisiae deletion strains, locus YMR205C, strain PFK2, active compounds read low",0.868 (active)
same,normalized growth,"S. cerevisiae deletion strains, locus YMR223W, strain ubp8, active compounds read low",0.847 (active)
same,normalized growth,"S. cerevisiae deletion strains, locus YMR231W, strain pep5, active compounds read low",1.01
same,normalized growth,"S. cerevisiae deletion strains, locus YMR307W, strain GAS1, active compounds read low",0.49 (active)
same,normalized growth,"S. cerevisiae deletion strains, locus YNL067W, strain RPL9B, active compounds read low",0.925
same,normalized growth,"S. cerevisiae deletion strains, locus YNL071W, strain lat1, active compounds read low",0.274 (active)
same,normalized growth,"S. cerevisiae deletion strains, locus YNL183C, strain NPR1, active compounds read low",0.892
same,normalized growth,"S. cerevisiae deletion strains, locus YNL209W, strain ssb2, active compounds read low",1
same,normalized growth,"S. cerevisiae deletion strains, locus YNL233W, strain BNI4, active compounds read low",0.657 (active)
same,normalized growth,"S. cerevisiae deletion strains, locus YNL248C, strain rpa49, active compounds read low",0.409 (active)
same,normalized growth,"S. cerevisiae deletion strains, locus YNL250W, strain rad50, active compounds read low",0.972
same,normalized growth,"S. cerevisiae deletion strains, locus YNL271C, strain bni1, active compounds read low",0.917 (active)
same,normalized growth,"S. cerevisiae deletion strains, locus YNL298W, strain CLA4, active compounds read low",0.899 (active)
same,normalized growth,"S. cerevisiae deletion strains, locus YNL307C, strain MCK1, active compounds read low",0.589 (active)
same,normalized growth,"S. cerevisiae deletion strains, locus YNL322C, strain KRE1 (second series), active compounds read low",0.876 (active)
same,normalized growth,"S. cerevisiae deletion strains, locus YNR049C, strain mso1, active compounds read low",0.986
same,normalized growth,"S. cerevisiae deletion strains, locus YNR052C, strain pop2, active compounds read low",0.922
same,normalized growth,"S. cerevisiae deletion strains, locus YOL012C, strain htz1",0.626
same,normalized growth,"S. cerevisiae deletion strains, locus YOL147C, strain pex11, active compounds read low",0.872 (active)
same,normalized growth,"S. cerevisiae deletion strains, locus YOR001W, strain rrp6, active compounds read low",0.664 (active)
same,normalized growth,"S. cerevisiae deletion strains, locus YOR061W, strain CKA2, active compounds read low",0.98
same,normalized growth,"S. cerevisiae deletion strains, locus YOR069W, strain VPS5, active compounds read low",0.961
same,normalized growth,"S. cerevisiae deletion strains, locus YOR070C, strain gyp1, active compounds read low",0.976
same,normalized growth,"S. cerevisiae deletion strains, locus YOR080W, strain dia2, active compounds read low",0.999
same,normalized growth,"S. cerevisiae deletion strains, locus YOR083W, strain WHI5, active compounds read low",0.904
same,normalized growth,"S. cerevisiae deletion strains, locus YOR106W, strain vam3, active compounds read low",0.72 (active)
same,normalized growth,"S. cerevisiae deletion strains, locus YOR136W, strain idh2, active compounds read low",0.924
same,normalized growth,"S. cerevisiae deletion strains, locus YOR144C, strain elg1, active compounds read low",0.916 (active)
same,normalized growth,"S. cerevisiae deletion strains, locus YOR184W, strain ser1, active compounds read low",0.686 (active)
same,normalized growth,"S. cerevisiae deletion strains, locus YOR231W, strain MKK1, active compounds read low",0.967
same,normalized growth,"S. cerevisiae deletion strains, locus YOR265W, strain rbl2, active compounds read low",0.997
same,normalized growth,"S. cerevisiae deletion strains, locus YOR270C, strain vph1, active compounds read low",0.777
same,normalized growth,"S. cerevisiae deletion strains, locus YOR290C, strain snf2, active compounds read low",0.844 (active)
same,normalized growth,"S. cerevisiae deletion strains, locus YOR316C, strain cot1, active compounds read low",0.949
same,normalized growth,"S. cerevisiae deletion strains, locus YPL051W, strain arl3, active compounds read low",0.886 (active)
same,normalized growth,"S. cerevisiae deletion strains, locus YPL078C, strain atp4, active compounds read low",0.912
same,normalized growth,"S. cerevisiae deletion strains, locus YPL106C, strain sse1, active compounds read low",0.923
same,normalized growth,"S. cerevisiae deletion strains, locus YPL240C, strain hsp82, active compounds read low",0.837 (active)
same,normalized growth,"S. cerevisiae deletion strains, locus YPL241C, strain CIN2, active compounds read low",0.925 (active)
same,normalized growth,"S. cerevisiae deletion strains, locus YPL256C, strain CLN2, active compounds read low",0.964
same,normalized growth,"S. cerevisiae deletion strains, locus YPR119W, strain clb2, active compounds read low",0.938
same,normalized growth,"S. cerevisiae deletion strains, locus YPR141C, strain kar3, active compounds read low",0.941
same,normalized growth,"S. cerevisiae deletion strains, locus YPR163C, strain tif3, active compounds read low",0.725 (active)
same,normalized growth,"S. cerevisiae deletion strains, locus YPR167C, strain met16, active compounds read low",0.916 (active)
same,normalized growth,"S. cerevisiae deletion strains, strain wtn01, active compounds read low",0.797 (active)
same,normalized growth,"S. cerevisiae strains, strain wild type, active compounds read low",0.579 (active)
